# In publication PMC7862700, “An all-to-all approach to the identification of sequence-specific readers for epigenetic DNA modifications on cytosine”:
# Columns and labels:
# Assay in all cases: DAPPL (digital affinity profiling via proximity ligation, sequencing); 10 mM Tris-HCl pH 7.5, 50 mM NaCl, 1 mM DTT, 4% glycerol, room temperature, 30 min; GST-TFs on glutathione beads, 16-mer random dsDNA library, 0.1% formaldehyde crosslink after washing; high values mean tight binding
# Conditions in all cases: protein: recombinant; tags: N-terminal GST; dsDNA, one strand shown
# [1] = biological target: T1, SPIC (Homo sapiens, UniProt Q8N5J4 1-248)
# T1 sequence: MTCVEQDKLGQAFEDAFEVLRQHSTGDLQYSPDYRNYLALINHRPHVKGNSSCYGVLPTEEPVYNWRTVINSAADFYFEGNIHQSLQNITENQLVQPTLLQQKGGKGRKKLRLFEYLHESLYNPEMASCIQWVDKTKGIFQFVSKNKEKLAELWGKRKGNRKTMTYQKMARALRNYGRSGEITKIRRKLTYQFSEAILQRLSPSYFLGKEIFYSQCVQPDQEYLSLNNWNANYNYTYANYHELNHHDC
# Outline: (§1)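 GST fusions of human transcription factors were expressed in yeast and captured with glutathione beads. Once given DNA barcodes and pooled alongside a tag-only sample, they were incubated for 30 min at room temperature with 200 nmole of a random double-stranded 16-mer DNA library in Tris/NaCl/DTT/glycerol buffer, then washed, crosslinked (0.1% formaldehyde), proximity-ligated, PCR-amplified and sequenced on an Illumina NextSeq500. The binding signal of each hexamer is its read frequency for a factor divided by its frequency for the tag-only sample.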
# [2] = biological target: ELF4 (Homo sapiens, UniProt Q99607 1-663)
# Outline: as §1
# [3] = biological target: T2, ERF (Homo sapiens, UniProt P50548 1-548)
# T2 sequence: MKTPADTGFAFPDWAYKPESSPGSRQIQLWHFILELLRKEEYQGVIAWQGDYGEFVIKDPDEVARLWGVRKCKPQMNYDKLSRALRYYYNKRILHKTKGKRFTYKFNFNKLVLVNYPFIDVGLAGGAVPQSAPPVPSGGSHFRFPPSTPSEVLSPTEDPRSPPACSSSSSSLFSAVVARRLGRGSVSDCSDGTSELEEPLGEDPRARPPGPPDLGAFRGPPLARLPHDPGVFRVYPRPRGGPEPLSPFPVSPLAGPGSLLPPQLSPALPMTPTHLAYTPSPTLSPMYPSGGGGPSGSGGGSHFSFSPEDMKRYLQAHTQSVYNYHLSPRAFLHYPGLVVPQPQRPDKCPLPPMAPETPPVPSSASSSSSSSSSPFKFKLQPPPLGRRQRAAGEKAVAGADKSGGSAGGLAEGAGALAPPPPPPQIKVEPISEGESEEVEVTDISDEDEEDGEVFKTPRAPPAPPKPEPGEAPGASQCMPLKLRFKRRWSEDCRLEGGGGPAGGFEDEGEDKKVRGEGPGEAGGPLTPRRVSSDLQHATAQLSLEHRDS
# Outline: as §1
# [4] = biological target: T3, GABPA (Homo sapiens, UniProt Q06546 1-454)
# T3 sequence: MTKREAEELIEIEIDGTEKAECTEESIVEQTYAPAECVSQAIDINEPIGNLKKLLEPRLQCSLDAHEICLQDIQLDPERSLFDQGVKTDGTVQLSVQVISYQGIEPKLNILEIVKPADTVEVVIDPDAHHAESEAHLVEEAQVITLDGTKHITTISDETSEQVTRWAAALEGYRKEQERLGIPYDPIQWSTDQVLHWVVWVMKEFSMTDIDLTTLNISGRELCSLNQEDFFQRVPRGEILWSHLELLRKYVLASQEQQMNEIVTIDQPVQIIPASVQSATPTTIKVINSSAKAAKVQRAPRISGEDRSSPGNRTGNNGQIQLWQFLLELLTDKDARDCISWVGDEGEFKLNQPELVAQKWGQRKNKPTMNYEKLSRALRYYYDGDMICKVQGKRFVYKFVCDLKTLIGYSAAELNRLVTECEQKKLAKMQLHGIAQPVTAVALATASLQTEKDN
# Outline: as §1
# [5] = biological target: ELF1 (Homo sapiens, UniProt P32519 1-619)
# Outline: as §1
# [6] = biological target: T4, EHF (Homo sapiens, UniProt Q9NZC4 1-300)
# T4 sequence: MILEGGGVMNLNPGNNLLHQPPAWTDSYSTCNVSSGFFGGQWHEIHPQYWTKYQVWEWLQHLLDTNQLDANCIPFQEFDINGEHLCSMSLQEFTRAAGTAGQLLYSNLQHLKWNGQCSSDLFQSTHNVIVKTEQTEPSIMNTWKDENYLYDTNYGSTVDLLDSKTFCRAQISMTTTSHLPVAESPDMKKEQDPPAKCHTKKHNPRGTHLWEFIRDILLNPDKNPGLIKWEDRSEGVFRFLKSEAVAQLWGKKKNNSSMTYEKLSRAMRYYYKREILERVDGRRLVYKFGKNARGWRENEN
# Outline: as §1
# [7] = biological target: SPIB (Homo sapiens, UniProt Q01892 1-262)
# Outline: as §1
# [8] = biological target: T5, ETV2 (Homo sapiens, UniProt O00321 1-342)
# T5 sequence: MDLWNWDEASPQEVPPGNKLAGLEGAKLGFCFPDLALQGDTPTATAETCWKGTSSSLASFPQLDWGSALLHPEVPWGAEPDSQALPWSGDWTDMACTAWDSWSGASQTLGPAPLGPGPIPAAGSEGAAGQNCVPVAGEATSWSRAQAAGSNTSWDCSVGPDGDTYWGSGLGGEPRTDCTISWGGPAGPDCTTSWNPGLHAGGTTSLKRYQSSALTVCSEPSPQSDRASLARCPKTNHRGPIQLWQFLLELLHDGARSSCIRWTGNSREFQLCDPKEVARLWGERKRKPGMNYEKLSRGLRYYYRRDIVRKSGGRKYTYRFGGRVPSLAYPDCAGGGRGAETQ
# Outline: as §1
# [9] = biological target: T6, ELF3 (Homo sapiens, UniProt P78545 1-371)
# T6 sequence: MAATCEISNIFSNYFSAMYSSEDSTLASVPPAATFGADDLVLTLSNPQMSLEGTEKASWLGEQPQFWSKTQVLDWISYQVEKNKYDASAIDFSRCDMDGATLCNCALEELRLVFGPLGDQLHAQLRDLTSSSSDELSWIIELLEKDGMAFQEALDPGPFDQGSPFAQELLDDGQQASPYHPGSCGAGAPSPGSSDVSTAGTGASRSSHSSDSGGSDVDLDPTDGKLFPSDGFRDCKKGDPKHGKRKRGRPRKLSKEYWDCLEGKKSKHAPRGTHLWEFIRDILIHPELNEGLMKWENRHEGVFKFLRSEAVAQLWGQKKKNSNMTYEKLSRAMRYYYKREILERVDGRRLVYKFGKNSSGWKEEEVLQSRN
# Outline: as §1
# [10] = biological target: ETV1 (Homo sapiens, UniProt P50549 1-477)
# Outline: as §1
# [11] = biological target: T7, ETV3L (Homo sapiens, UniProt Q6ZN32 1-361)
# T7 sequence: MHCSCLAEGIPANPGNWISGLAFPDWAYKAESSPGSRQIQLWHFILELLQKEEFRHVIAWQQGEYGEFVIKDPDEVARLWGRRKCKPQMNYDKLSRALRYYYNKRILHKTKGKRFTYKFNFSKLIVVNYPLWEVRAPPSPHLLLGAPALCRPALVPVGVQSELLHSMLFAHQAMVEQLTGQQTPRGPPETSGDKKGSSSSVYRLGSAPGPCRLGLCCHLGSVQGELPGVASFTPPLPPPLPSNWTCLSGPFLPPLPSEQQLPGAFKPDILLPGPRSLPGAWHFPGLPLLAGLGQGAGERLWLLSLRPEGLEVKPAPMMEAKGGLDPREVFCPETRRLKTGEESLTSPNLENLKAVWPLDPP
# Outline: as §1
# [12] = biological target: T8, ETS2 (Homo sapiens, UniProt P15036 1-469)
# T8 sequence: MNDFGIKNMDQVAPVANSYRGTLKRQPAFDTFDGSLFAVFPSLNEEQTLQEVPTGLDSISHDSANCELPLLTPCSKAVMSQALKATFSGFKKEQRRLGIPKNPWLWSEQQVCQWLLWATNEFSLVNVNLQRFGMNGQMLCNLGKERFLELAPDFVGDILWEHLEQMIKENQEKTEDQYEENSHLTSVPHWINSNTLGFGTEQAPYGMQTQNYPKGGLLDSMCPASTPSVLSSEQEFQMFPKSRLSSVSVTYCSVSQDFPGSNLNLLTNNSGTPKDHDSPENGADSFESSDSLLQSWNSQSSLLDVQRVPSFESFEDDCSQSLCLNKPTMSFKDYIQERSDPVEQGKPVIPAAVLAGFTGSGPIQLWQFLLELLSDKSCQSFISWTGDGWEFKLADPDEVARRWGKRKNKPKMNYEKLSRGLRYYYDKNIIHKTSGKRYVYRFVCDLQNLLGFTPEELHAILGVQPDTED
# Outline: as §1
# [13] = biological target: T9, ETV3 (Homo sapiens, UniProt P41162-2 1-143)
# T9 sequence: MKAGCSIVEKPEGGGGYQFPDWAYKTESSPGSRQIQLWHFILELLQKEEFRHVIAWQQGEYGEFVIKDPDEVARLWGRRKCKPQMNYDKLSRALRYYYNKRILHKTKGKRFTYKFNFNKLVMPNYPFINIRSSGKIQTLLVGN
# Outline: as §1
# [14] = biological target: CRX (Homo sapiens, UniProt O43186 1-299)
# Outline: as §1
# Sequence of ELF4 (Q99607 whole entry): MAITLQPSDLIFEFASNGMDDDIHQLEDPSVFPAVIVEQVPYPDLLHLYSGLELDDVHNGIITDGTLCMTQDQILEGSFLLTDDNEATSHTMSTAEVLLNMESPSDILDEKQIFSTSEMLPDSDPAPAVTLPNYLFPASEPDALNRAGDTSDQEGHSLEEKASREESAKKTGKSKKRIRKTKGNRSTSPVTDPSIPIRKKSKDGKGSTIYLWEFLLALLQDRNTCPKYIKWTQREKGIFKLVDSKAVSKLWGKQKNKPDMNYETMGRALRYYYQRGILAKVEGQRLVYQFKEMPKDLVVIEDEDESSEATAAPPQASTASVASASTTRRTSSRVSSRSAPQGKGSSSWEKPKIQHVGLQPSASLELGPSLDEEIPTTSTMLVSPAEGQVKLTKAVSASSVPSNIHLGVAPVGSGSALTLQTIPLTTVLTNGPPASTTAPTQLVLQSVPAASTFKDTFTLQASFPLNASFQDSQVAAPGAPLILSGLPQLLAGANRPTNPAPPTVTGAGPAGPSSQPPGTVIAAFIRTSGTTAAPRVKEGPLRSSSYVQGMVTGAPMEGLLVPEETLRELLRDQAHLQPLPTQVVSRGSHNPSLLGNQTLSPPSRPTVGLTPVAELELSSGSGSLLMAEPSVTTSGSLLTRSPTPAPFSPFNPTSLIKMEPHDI
# Sequence of ETV1 (P50549 whole entry): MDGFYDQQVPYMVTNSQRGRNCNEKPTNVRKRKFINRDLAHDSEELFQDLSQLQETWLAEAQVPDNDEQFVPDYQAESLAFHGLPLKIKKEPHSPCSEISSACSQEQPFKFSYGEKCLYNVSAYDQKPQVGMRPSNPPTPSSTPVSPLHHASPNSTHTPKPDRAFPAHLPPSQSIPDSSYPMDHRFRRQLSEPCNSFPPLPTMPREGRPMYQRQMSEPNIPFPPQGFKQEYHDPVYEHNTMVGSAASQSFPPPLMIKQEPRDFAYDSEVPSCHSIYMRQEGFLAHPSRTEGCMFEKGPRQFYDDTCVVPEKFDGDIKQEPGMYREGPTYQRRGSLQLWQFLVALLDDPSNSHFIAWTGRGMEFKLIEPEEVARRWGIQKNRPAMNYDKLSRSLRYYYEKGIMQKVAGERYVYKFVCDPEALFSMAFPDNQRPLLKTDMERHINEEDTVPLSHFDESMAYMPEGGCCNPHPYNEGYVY
# Sequence of ELF1 (P32519 whole entry): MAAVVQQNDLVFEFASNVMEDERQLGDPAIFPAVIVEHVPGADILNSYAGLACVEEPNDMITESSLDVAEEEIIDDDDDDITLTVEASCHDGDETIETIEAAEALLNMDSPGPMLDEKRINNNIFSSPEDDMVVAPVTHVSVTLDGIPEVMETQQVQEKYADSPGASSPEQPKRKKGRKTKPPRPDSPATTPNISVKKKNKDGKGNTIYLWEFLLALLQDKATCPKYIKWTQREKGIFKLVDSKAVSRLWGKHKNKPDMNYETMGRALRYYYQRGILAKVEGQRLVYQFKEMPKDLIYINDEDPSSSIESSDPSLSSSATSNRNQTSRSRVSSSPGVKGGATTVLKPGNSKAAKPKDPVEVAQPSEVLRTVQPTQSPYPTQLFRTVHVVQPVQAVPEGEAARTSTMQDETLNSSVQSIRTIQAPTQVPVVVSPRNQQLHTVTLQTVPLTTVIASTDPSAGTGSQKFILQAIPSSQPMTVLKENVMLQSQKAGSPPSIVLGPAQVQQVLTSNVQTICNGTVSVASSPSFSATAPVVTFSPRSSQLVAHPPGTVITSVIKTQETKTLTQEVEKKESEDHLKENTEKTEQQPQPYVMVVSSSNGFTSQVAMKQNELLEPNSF
# Sequence of CRX (O43186 whole entry): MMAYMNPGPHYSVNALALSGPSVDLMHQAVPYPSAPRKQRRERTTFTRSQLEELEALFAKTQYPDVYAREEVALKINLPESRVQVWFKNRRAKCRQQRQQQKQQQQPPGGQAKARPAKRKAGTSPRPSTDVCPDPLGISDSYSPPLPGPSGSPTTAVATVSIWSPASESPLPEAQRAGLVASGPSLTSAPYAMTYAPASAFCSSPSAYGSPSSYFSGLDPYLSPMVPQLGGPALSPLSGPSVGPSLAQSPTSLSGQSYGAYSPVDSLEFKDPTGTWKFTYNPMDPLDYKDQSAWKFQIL
# Sequence of SPIB (Q01892 whole entry): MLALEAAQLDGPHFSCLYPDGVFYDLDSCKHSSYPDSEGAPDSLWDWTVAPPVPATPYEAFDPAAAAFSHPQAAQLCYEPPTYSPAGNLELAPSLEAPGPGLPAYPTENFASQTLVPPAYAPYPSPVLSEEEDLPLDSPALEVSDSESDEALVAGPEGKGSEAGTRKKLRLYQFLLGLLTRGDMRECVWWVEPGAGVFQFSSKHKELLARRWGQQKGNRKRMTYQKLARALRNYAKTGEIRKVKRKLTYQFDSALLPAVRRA
sequence,measurement,setting,value
ATTGTG,binding signal,[1],"1.07 fold enrichment (6-mer frequency, TF over GST control)"
same,binding signal,[2],"1 fold enrichment (6-mer frequency, TF over GST control)"
same,binding signal,[3],"1.06 fold enrichment (6-mer frequency, TF over GST control)"
CAGCTC,binding signal,[4],"1.01 fold enrichment (6-mer frequency, TF over GST control)"
same,binding signal,[5],"1.06 fold enrichment (6-mer frequency, TF over GST control)"
same,binding signal,[6],"1.01 fold enrichment (6-mer frequency, TF over GST control)"
same,binding signal,[7],"1.01 fold enrichment (6-mer frequency, TF over GST control)"
same,binding signal,[1],"1.06 fold enrichment (6-mer frequency, TF over GST control)"
same,binding signal,[2],"1.05 fold enrichment (6-mer frequency, TF over GST control)"
same,binding signal,[8],"1.02 fold enrichment (6-mer frequency, TF over GST control)"
same,binding signal,[9],"1.04 fold enrichment (6-mer frequency, TF over GST control)"
same,binding signal,[10],"1.08 fold enrichment (6-mer frequency, TF over GST control)"
same,binding signal,[3],"1.05 fold enrichment (6-mer frequency, TF over GST control)"
same,binding signal,[11],"1.11 fold enrichment (6-mer frequency, TF over GST control)"
same,binding signal,[12],"1.06 fold enrichment (6-mer frequency, TF over GST control)"
same,binding signal,[13],"1 fold enrichment (6-mer frequency, TF over GST control)"
CAATCG,binding signal,[1],"1.03 fold enrichment (6-mer frequency, TF over GST control)"
GTTGGC,binding signal,[1],"1.09 fold enrichment (6-mer frequency, TF over GST control)"
GTGCTG,binding signal,[1],"1.05 fold enrichment (6-mer frequency, TF over GST control)"
CTAAGG,binding signal,[1],"1.06 fold enrichment (6-mer frequency, TF over GST control)"
same,binding signal,[2],"1.02 fold enrichment (6-mer frequency, TF over GST control)"
same,binding signal,[9],"1.02 fold enrichment (6-mer frequency, TF over GST control)"
same,binding signal,[14],"1.12 fold enrichment (6-mer frequency, TF over GST control)"
same,binding signal,[10],"1.01 fold enrichment (6-mer frequency, TF over GST control)"
